Bioassay records: PubChem BioAssay, National Center for Advancing Translational Sciences (NCATS)
Compounds with a hit are over-represented: about 11% of the library has one in this group of screens.
HPGD block – qHTS Assay for Inhibitors of HPGD (15-Hydroxyprostaglandin Dehydrogenase); 15-hydroxyprostaglandin dehydrogenase [NAD(+)] (Homo sapiens), P15428; purified HPGD, NADH fluorescence kinetic, PGE2 substrate; Potency, µM, without a hit: at the top dose activity change, negative = inhibition, most hits filed as inhibitors; 4.3% of 150,000 active; AID 894, 2007; further: potency means the concentration at half of the fitted maximal effect
Target sequence (P15428 whole entry, looked up): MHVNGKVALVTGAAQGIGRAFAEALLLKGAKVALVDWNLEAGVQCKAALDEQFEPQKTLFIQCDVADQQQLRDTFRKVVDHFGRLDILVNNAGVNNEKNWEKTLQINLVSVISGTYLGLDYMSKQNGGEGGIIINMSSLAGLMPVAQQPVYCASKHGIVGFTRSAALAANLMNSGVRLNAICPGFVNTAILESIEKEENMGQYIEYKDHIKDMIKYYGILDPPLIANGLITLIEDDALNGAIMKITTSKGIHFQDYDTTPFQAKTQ
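20 nM HPGD preincubated 15 min at room temperature with compound in 50 mM Tris-HCl pH 8, 0.01% Tween 20. Started with 1 mM NAD+ and 30 uM prostaglandin E2; NADH fluorescence (360/450 nm) read 5 times over 30-s intervals, last minus first.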
ALDH1A1 block – qHTS Assay for Inhibitors of Aldehyde Dehydrogenase 1 (ALDH1A1) | AID 1030, 2008 | Purified ALDH1A1, NADH fluorescence, propionaldehyde substrate | Potency, µM (doses to about 75.3 µM), inactives show at the highest dose activity, negative = inhibition, most hits filed as inhibitors | 7.3% of 220,000 active;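 further: potency means the concentration at half of the fitted maximal effect; plate controls were no enzyme wells and a reference inhibitor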
PNC inhibitor – High Content Assay for Compounds that inhibit the Assembly of the Perinucleolar Compartment; 3.1% of 140,000 active; AID 2417, 2010; PC3M PTB-GFP, PNC prevalence imaging, 16 h; stronger effect = lower value; activity change (PNC), negative = inhibition, % at 10 µM;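 active means readout at or below -70, meaning at least 70% loss of cells showing the perinucleolar compartment, a nuclear body marking cancer cells; inconclusive means readout between -30 and a set limit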;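 further: plate controls were DMSO wells for no effect and camptothecin positive control wells for full effect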
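Read-out is percentage of cells bearing a perinucleolar compartment, from automated 20x imaging of fixed, Hoechst-stained PC3M PTB-GFP cells. Cells were seeded 4 h, then exposed 16 h to compound (23 nl of library stock) in duplicate plates.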
Starred values were filed as active, the others as inactive; i = inactive; u = inconclusive; x = not tested or not shown; [ ] = dose if it differs, or a comment. Unless noted, the call rests on the fitted dose curve; in most records, active means well fitted inhibition curve with a large enough effect (not every such curve was filed as active); inconclusive means small, poorly fitted or top-dose-only effect, or another doubt; inactive means no such curve, though single readings can be large or run the other way. Unless noted, on the % scale 0 is the no-effect control and ±100 the full control effect.

SMILES	HPGD block	ALDH1A1 block	PNC inhibitor
Cc1ccc(-c2nn(C)c(=O)c3ccccc23)cc1CO	31.6µM*	10.6%	1.8
CS(=O)(=O)Oc1ccc(Br)cc1/C=C1/N=C(c2ccco2)OC1=O	-14.3%	2.1%	28.8
Cc1ccc(Cn2c(-n3nc(C)cc3C)nc3c2c(=O)[nH]c(=O)n3C)cc1	-8.2%	11.3%	-18.8
CCC(=O)NC(=S)Nc1ccc(NC(=O)COc2ccccc2)cc1	-17.5%	25.1µM*	-1.0
COc1nc(NC23CC4CC(CC(C4)C2)C3)nc(OC)n1	-9.8%	25.1µM*	-6.7
CCOC(=O)c1c(-c2ccc(C)cc2)csc1NC(=O)C1CCCO1 (stereo unspecified)	-16.3%	u	-25.8
CC1CCN(c2nc3c(c(=O)n(C)c(=O)n3C)n2CCSc2nc3ccccc3s2)CC1	-9.0%	u	20.3
O=C(/C=C/c1ccco1)N1CCN(c2ccccc2)CC1	0.5%	u	u
NC(=O)c1cc2ccccc2oc1=NCc1ccccc1	-23.7%	-5.6%	39.7
COc1ccc(-c2csc(Nc3ccc(S(=O)(=O)Nc4cc(OC)nc(OC)n4)cc3)n2)cc1	u	u	98.1
Cc1nn(Cc2c(Cl)cccc2Cl)c(C)c1NC(=O)CCCn1nc([N+](=O)[O-])c(Cl)c1C	-4.2%	6.31µM*	65.3
CCN(CC)S(=O)(=O)c1ccc(-c2nnc(SCC(=O)c3ccc(OC)cc3)o2)cc1	-6.9%	0.355µM*	u
O=C(O)c1sc2cccc(Cl)c2c1Cl	x	2.2%	x
Cc1ccc(C2=NNC(=Nc3ccc(F)cc3)SC2)cc1	x	-10.9%	x
O=C(N/C(=C\c1ccc([N+](=O)[O-])cc1)C(=O)N1CCCCC1)c1ccccc1	x	2.0%	x
CC(=O)Nc1sc2c(c1C(c1ccc(F)cc1)N1CCOCC1)CCCC2 (stereo unspecified)	-10.9%	-7.8%	2.9
Cc1ccc(S(=O)(=O)NCC(=O)OC(C)C(=O)Nc2ncc(Cl)cc2Cl)cc1 (stereo unspecified)	-10.5%	-7.5%	31.8
Cc1ccc(-c2nn(C)c(=O)c3ccccc23)cc1CNC(=O)CN1CCOCC1	20µM*	u	12.9
CCCC12CN3CC(C)(CN(C1)C3c1ccco1)C2=O (stereo unspecified)	x	11.8%	x
COc1cc(-n2nnnc2SC)c(OC)cc1Cl	x	-7.7%	x
CC(/C=C/c1ccco1)=N\NC(=O)CNc1ccc2ccccc2c1	x	7.94µM*	x
Nc1ccccc1SCC(=O)Nc1nccs1	x	1.0%	x
O=[N+]([O-])c1ccc(C2OCCO2)cc1CS(=O)(=O)c1ccccc1	x	-6.8%	x
O=C(NCc1ccc(Cl)cc1)c1n[nH]c([N+](=O)[O-])c1Cl	x	-1.1%	x
CN(C)/C=N/C(=S)Nc1ccccc1	x	0.2%	x
SMILES	HPGD block	ALDH1A1 block	PNC inhibitor
Cc1ccc2oc(=O)c3cc(C(=O)Nc4cc(-c5cccc(F)c5)no4)sc3c2c1	-20.7%	17.5%	46.5
CCCCCCNC(=O)CC(NS(=O)(=O)c1ccc(OC)cc1)C(C)C (stereo unspecified)	-0.8%	5.1%	68.3
COC(=O)[C@@]1(Cc2ccccc2)[C@H]2c3cc(C(=O)N4CCCC4)n(Cc4ccc(S(C)(=O)=O)cc4)c3C[C@H]2CN1C(=O)c1ccccc1	-4.1%	-11.3%	x
NC(=O)C1CCN(c2nnnn2-c2ccccc2)CC1	-6.9%	u	-18.4
Cc1c(C(=O)NCCc2ccccc2)oc2ccc(S(=O)(=O)N3CCOCC3)cc12	-10.5%	-15.3%	u
CCOC(=O)C1CCCN(S(=O)(=O)c2ccc(NC(C)=O)cc2)C1 (stereo unspecified)	x	2.82µM*	x
Cn1c(=O)c2c(nc(Br)n2CC(=O)C23CC4CC(CC(C4)C2)C3)n(C)c1=O	-16.5%	11.2µM*	u
Cc1nn(-c2ccccc2C(=O)O)c(=O)c2ccccc12	-5.7%	-1.8%	4.4
O=C(NCc1cccs1)C1CCCN1C(=O)Nc1ccc(Cl)cc1 (stereo unspecified)	x	7.3%	x
O=C1NC2(CCCc3ccccc32)C(=O)N1Cc1nnc(-c2ccccc2Br)o1 (stereo unspecified)	-27.6%	u	-82.8*
Cc1ccc(NC(=O)c2cc(NC(=O)c3ccco3)ccc2N2CCOCC2)cc1	-13.6%	u	6.0
CCc1ccc(NC(=O)CCN2C(=O)c3cccnc3C2=O)cc1	-7.3%	-4.1%	-14.7
COc1ccc(CC[N@+]2(C)COc3cc4oc(=O)cc(C)c4cc3C2)cc1OC	1.1%	-2.1%[13.5 µM]	x
N#C/C(=C(/O)CCl)c1nc2ccccc2[nH]1	x	-7.3%	x
CCc1ccc(NC(=O)CCNS(=O)(=O)c2cccc3nonc23)cc1	-0.1%	22.4µM*	59.0
CC(=O)NC1=C(OS(=O)(=O)c2ccc(C)cc2)CN(C)C1=O	-5.7%	-6.9%[13.5 µM]	x
COc1ccc(NC(=O)Nc2ccccc2F)cc1Cl	x	8.0%	x
O=C(CSc1nnc(-c2ccccc2O)o1)N1CCc2ccccc2C1	-26.7%	22.4µM*	-2.2
Cc1ccc(C2CC(=O)N3CN(Cc4ccco4)CSC3=C2C#N)cc1 (stereo unspecified)	15.8µM*	11.2µM*	7.6
